An excerpt weighted towards active compounds, which were near 3.9% of everything screened.
TPT1 inhibitor: inhibitors of Candida albicans tRNA 2'-phosphotransferase TPT1 | recombinant caTPT1, FP RNA substrate dephosphorylation | AID 1962 | hit rate 0.81% among 300,000 | inhibition, % at 5 µM;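 active means inhibition above the mean of all tested compounds plus 3 SD, set per screening campaign, cut at about 24% in these data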
PHOSPHO1 inh: inhibitors of human PHOSPHO1 phosphatase; inhibition, % at 13.3 µM; recombinant PHOSPHO1, absorbance phosphatase assay; Q8TCT1; hit rate 1.1% among 290,000; in the data active means inhibition above about 60%
Target sequence (Q8TCT1 whole entry, looked up): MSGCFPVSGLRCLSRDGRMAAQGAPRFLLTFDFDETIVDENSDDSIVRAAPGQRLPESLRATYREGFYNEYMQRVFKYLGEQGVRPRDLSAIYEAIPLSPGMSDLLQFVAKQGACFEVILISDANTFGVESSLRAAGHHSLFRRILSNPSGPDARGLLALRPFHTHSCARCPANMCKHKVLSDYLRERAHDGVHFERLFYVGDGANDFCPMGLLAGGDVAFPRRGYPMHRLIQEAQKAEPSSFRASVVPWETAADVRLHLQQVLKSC
Platelet DG rel: platelet dense granule release activity; AID 1663; inhibition, %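 (compounds screened at 7.5 µM in platelet-rich plasma)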; hit rate 0.22% among 300,000; human platelet-rich plasma, SFLLRN dense granule ATP release, luminescence;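 active means mean replicate score, as percent of positive control, at or above 50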
WT yeast gro inh: growth inhibition of WT yeast, mitochondrial fusion screen; mitochondrial fusion phenotypic screen, WT strain; inhibition, % at 10 µM; hit rate 2.1% among 190,000; AID 1362; in the data active means inhibition above about 58%; tested in S. cerevisiae
Rtt109 Vps75: inhibitors of Candida albicans Rtt109/Vps75 histone acetyltransferase. hit rate 0.16% among 330,000. Q5AAJ8. inhibition, % at 34.9 µM. purified Rtt109/Vps75, ThioGlo CoA-SH fluorescence, 4 h;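 active means inhibition of at least 50% in every replicate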
Target sequence (Q5AAJ8 whole entry, looked up): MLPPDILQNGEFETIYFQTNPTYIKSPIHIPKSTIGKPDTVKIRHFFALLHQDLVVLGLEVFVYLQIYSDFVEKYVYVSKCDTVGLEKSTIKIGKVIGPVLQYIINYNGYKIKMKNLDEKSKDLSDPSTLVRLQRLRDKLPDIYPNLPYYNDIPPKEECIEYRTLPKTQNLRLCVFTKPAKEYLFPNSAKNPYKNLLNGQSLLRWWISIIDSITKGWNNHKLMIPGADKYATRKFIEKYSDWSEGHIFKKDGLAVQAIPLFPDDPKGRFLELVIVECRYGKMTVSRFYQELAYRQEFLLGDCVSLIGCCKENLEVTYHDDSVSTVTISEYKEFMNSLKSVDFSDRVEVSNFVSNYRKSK
SKKanGAS inh: SKKanGAS growth inhibition; S. pyogenes SKKanGAS, kanamycin growth, BacTiter-Glo, 6 h; inhibition, % at 7.5 µM; hit rate 1.3% among 300,000;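 active means mean replicate score, as percent of positive control median, at least 50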;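 further: strain carries kanamycin resistance gene driven by streptokinase promoter and grows in 40 µg/ml kanamycin; loss of luminescence reflects streptokinase promoter inhibition or plain growth inhibition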
Each line names hits and unclear results; the compound was inactive in the other large screens.

Cc1ccc(NC2CCCN(C(=O)C3CCCCC3)C2)cc1C (stereo not drawn)	none (no result: WT yeast gro inh)
Cc1ccc(C(=O)COC(=O)COc2ccccc2[N+](=O)[O-])s1	none (no result: TPT1 inhibitor, PHOSPHO1 inh, Platelet DG rel, WT yeast gro inh, SKKanGAS inh)
O=C(COc1ccc(F)cc1Br)N1CCN(S(=O)(=O)/C=C/c2ccccc2)CC1	PHOSPHO1 inh 62
Cc1cc(C)n2nc(C(=O)OCC(=O)N(Cc3ccccc3)C(C)C)nc2n1	none (no result: TPT1 inhibitor, PHOSPHO1 inh, Platelet DG rel, WT yeast gro inh, SKKanGAS inh)
COc1cccc(-c2nnc3sc(-c4ccco4)nn23)c1	PHOSPHO1 inh 74
COc1ccc(C2=NN(C(=O)c3cccs3)C(c3ccccc3OC)C2)cc1OC (stereo not drawn)	WT yeast gro inh 67
Cc1ccc(N(CC(=O)NCc2ccc(F)cc2)C(=O)c2snc(C(N)=O)c2N)cc1C	none (no result: WT yeast gro inh)
Cc1nnc(N/N=C/C(C)c2ccccc2)[nH]c1=O (stereo not drawn)	none (no result: WT yeast gro inh)
COc1ccc(Cl)cc1Nc1nc(-c2sc(NC(=O)CC(C)C)nc2C)cs1	PHOSPHO1 inh 93.8
O=C(NCCc1ccc2c(c1)OCCO2)c1cc(S(=O)(=O)N2CCCC2)ccc1Br	none (no result: TPT1 inhibitor, PHOSPHO1 inh, Platelet DG rel, WT yeast gro inh, SKKanGAS inh)
COc1cccc(/C=N/n2c(N)nc3ccccc32)c1OC	SKKanGAS inh 53.3 (no result: Rtt109 Vps75)
CO[C@H]1C=CO[C@@]2(C)Oc3c(C)c(O)c4c(O)c(c5c(c4c3C2=O)NC2(CCN(CC(C)C)CC2)N=5)=NC(=O)C(C)=CC=C[C@H](C)[C@H](O)[C@@H](C)[C@@H](O)[C@@H](C)[C@H](OC(C)=O)[C@@H]1C	SKKanGAS inh 106.4 (no result: Rtt109 Vps75)
O=C(COC(=O)c1cc(=O)[nH]c(=O)[nH]1)Nc1ccccc1F	none (no result: TPT1 inhibitor, PHOSPHO1 inh, Platelet DG rel, WT yeast gro inh, SKKanGAS inh)
O=C(COc1ccc(S(=O)(=O)N2CCCCC2)cc1)N1CCCC1	none (no result: WT yeast gro inh)
CCCCCC(=O)Nc1nc(C)c(-c2csc(Nc3cc(OC)ccc3OC)n2)s1	none
CN(C(=O)CSc1n[nH]c(N)n1)C1CCCCC1	none (no result: TPT1 inhibitor, PHOSPHO1 inh, Platelet DG rel, WT yeast gro inh, SKKanGAS inh)
COc1cccc(-n2cnnc2SCC(=O)NC2CC2)c1	none (no result: TPT1 inhibitor, PHOSPHO1 inh, Platelet DG rel, WT yeast gro inh, SKKanGAS inh)
Cc1cc(S(=O)(=O)Nc2ccc(N(C)C)cc2)c(C)s1	PHOSPHO1 inh 67
O=C(CN1CCN(Cc2ccc3c(c2)OCO3)CC1)c1c[nH]c2ccccc12	PHOSPHO1 inh 84.1
O=C(CNC(=S)N(Cc1ccccc1)Cc1ccccc1F)NCCc1ccccc1	WT yeast gro inh 64
NC(Cc1c[nH]c2ccccc12)C(=O)NCc1ccccc1 (stereo not drawn)	none (no result: WT yeast gro inh)
Cc1ccc(NC(=S)NC(=O)c2ccc(F)cc2)cc1S(=O)(=O)Nc1cccc(Cl)c1	SKKanGAS inh 70.2
COc1ccc(O[C@H]2C=C[C@@H](c3ccccc3)O[C@@H]2CO/N=C(\C)CCN2CCCCc3nc(C)c(C)cc32)cc1	WT yeast gro inh 60 (no result: TPT1 inhibitor, Platelet DG rel, Rtt109 Vps75, SKKanGAS inh)
CCCC1=NN2C(=N)/C(=C\c3cc(C)n(Cc4ccccc4)c3C)C(=O)N=C2S1	none (no result: WT yeast gro inh)
COc1ccccc1/C(C)=N/NC(=S)NCc1ccccc1	WT yeast gro inh 65
CCCNC(=O)Cn1sc2nc(C)cc(C)c2c1=O	Rtt109 Vps75 113 (no result: WT yeast gro inh)
Cc1c(N/N=C(\C#N)C(=O)c2ccc(Cl)cc2)c(=O)n(-c2ccccc2)n1C	SKKanGAS inh 100
CCN(CC)c1ccc(/C=N/N(c2ccccc2)c2ccccc2)c(O)c1	none
OCCC1CN(Cc2cnn(-c3ccc(F)cc3)c2)CCN1Cc1ccsc1 (stereo not drawn)	PHOSPHO1 inh 60.1
CCCCCCOC(=O)/C=C/c1c(C)[nH]c(=O)[nH]c1=O	SKKanGAS inh 86
CC12CCC(C/C1=N\N=C1\NC(=O)/C(=C\c3ccc(Cl)cc3)S1)C2(C)C (stereo not drawn)	SKKanGAS inh 106
O=C(/C=C/c1cccc(C(F)(F)F)c1)Nc1cccc(C(F)(F)F)c1	SKKanGAS inh 88
COc1ccc(-c2n[nH]c(=S)n2CC(C)C)cc1	PHOSPHO1 inh 96.9
O=C(NCc1ccccn1)c1nc(Cn2cc([N+](=O)[O-])cn2)no1	none (no result: WT yeast gro inh)
O=C(NC(=S)Nc1ccc(N2CCOCC2)c(Cl)c1)c1cccs1	SKKanGAS inh 65
Cc1c(NC(=O)CSc2nncn2-c2ccccc2)c(=O)n(-c2ccccc2)n1C	none (no result: PHOSPHO1 inh, WT yeast gro inh)
O=C(CSc1nc2ccccc2c(=O)n1Cc1ccc(Cl)cc1)NCc1cccs1	none
COc1ccc(/C=N/n2cncn2)cc1Cn1cc([N+](=O)[O-])cn1	none (no result: WT yeast gro inh, Rtt109 Vps75)
Nc1nonc1C(=O)NCCN=Cc1ccccc1O	none
Cc1cc(/C=C2/C(=N)N3C(=NC2=O)SN=C3S(C)(=O)=O)c(C)n1-c1ccccc1F	Rtt109 Vps75 inconclusive, SKKanGAS inh 56
O=C1c2cccc3c([N+](=O)[O-])ccc(c23)C(=O)N1Cc1cccnc1	WT yeast gro inh 64.4 (no result: TPT1 inhibitor)
CCCC(Oc1ccc(Br)cc1)c1nc2c3cc(OC)c(OC)cc3nc(=S)n2[nH]1 (stereo not drawn)	SKKanGAS inh 100.1
O=C(CSc1nnnn1C1CCCC1)Nc1ccc(F)cc1	PHOSPHO1 inh 62
O=C(O)c1cc(-c2ccc3c(c2)OCCO3)n[nH]1	PHOSPHO1 inh 60.1
O=C1c2ccccc2C(=O)C1c1ccnc2ccccc12	none
O=C(N/N=C/c1c(O)ccc2ccccc12)Nc1ccccc1	SKKanGAS inh 93 (no result: PHOSPHO1 inh, WT yeast gro inh, Rtt109 Vps75)
Cc1cccc(C)c1-n1cccc1/C=C1\SC(=S)N(c2cccc(C(=O)O)c2)C1=O	WT yeast gro inh 84, SKKanGAS inh 111
C=CCOC(=O)C1=C(C)NC(SCC(N)=O)=C(C#N)C1c1cccs1 (stereo not drawn)	none
O=[N+]([O-])c1cc(C(F)(F)F)ccc1NCCc1c[nH]c2ccccc12	WT yeast gro inh 62
O=C(/C=C/c1ccco1)Nc1ccccc1N1CCCCC1	WT yeast gro inh 70
CC(=O)OCC1OC(n2c(S)c(C#N)c(-c3ccccc3)c(C#N)c2=O)C(OC(C)=O)C(OC(C)=O)C1OC(C)=O (stereo not drawn)	none (no result: TPT1 inhibitor, PHOSPHO1 inh, Platelet DG rel, WT yeast gro inh, SKKanGAS inh)
COc1ccc(-c2csc3nc(C)nc(N4CCC(C)CC4)c23)cc1OC	WT yeast gro inh 63
O=C(COc1ccccc1-c1ccccc1)N/N=C/c1ccc2ccccc2c1	SKKanGAS inh 88.2
CC(=O)c1ccc(S(=O)(=O)N2CCN(C(=O)c3cccc(S(=O)(=O)N4CC(C)OC(C)C4)c3)CC2)cc1 (stereo not drawn)	none (no result: TPT1 inhibitor, PHOSPHO1 inh, Platelet DG rel, WT yeast gro inh, SKKanGAS inh)
O=c1c2ccccc2oc2cc(-c3ccc(CN4CCOCC4)cc3)ccc12	none (no result: TPT1 inhibitor, PHOSPHO1 inh, Platelet DG rel, WT yeast gro inh, SKKanGAS inh)
CC1CCCCN1CCNC(=O)CN1C(=O)CSc2ccc(S(=O)(=O)N3CCCCC3)cc21 (stereo not drawn)	none (no result: WT yeast gro inh)
Cc1nc2scc(C)n2c(=O)c1S(=O)(=O)NCc1ccc(F)cc1	none (no result: WT yeast gro inh)
CCCCCC(=O)Cc1cc(O)cc2c1C(=O)Oc1cc(O)c(C(=O)O)c(CCCCC)c1O2	SKKanGAS inh 71.3 (no result: WT yeast gro inh, Rtt109 Vps75)

Source: PubChem (several laboratories)
